Assay outcomes: PubChem, several laboratories
Shown are actives, neighbours in structure and some others; about 28% of the full set was active somewhere.
hDAT+cocaine – changed hDAT dopamine uptake under cocaine IC80, either direction, primary screen, cocaine antagonist project, cell-based, LLC-PK1 hDAT, [14C]-dopamine uptake, MLSMR; Sodium-dependent dopamine transporter (Homo sapiens), Q01959; LLC-PK1 hDAT cells, [14C]-dopamine uptake with cocaine IC80; actives deviate in either direction; B-score at 10 µM; hit rate 1.3% among 110,000; AID 449768, 2010;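 active means Z score or B-score, a plate-position-corrected score, falls beyond the plate's 99.7% confidence bounds, in either direction; inactive means both scores lie inside the 99.7% bounds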;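 further: scored against the spread of the other compound wells on the same plate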
D1 allo mod – D1 CRE-luciferase signal change, two-sided – cell-based, HEK293 D1, dopamine EC30, D1 allosteric modulator project, primary screen; hit rate 5.9% among 58,000; dopamine EC30 potentiation; actives deviate in either direction; B-score at 10 µM; D(1A) dopamine receptor (Homo sapiens), P21728;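 active means luminescence count or its row- and column-corrected plate score outside the 99.7% band of the plate's sample wells, on either side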
Target sequence (P21728 whole entry, looked up): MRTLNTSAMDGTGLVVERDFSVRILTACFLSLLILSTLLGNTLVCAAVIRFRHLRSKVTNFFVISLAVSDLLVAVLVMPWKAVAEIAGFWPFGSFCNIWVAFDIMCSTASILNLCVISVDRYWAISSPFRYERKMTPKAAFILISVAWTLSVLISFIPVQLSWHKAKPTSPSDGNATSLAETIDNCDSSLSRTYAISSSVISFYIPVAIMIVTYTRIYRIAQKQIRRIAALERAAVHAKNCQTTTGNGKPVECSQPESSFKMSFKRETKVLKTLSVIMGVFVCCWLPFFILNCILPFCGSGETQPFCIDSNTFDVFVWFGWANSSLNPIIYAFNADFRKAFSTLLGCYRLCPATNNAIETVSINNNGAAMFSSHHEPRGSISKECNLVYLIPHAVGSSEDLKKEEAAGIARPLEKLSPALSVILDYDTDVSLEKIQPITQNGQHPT
CYP2C19 activ – human CYP2C19 activators, primary screen, biochemical, luminescence | Cytochrome P450 2C19 (Homo sapiens), P33261 | recombinant CYP2C19, luciferin-H EGE luminescence; active compounds read high; 0 = fully inhibited enzyme, 1 = untreated enzyme | activation factor at 5 µM | 96,000 tested, under 10 active | AID 1025, 2008;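 active means activation factor of at least 2 at 5 µM in the primary screen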;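 further: 0 = wells with 2.5 mM tranylcypromine and 1 = vehicle-only wells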
CYP2C9 inh – blockers of cytochrome P450 2C9 activity – biochemical, luminescence, ADME assay, primary screen | inhibition, % at 5 µM | CYP2C9 Supersomes, luciferin-H conversion | hit rate 20% among 96,000;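 active means blocking of liver enzyme CYP2C9 beyond about 50% at 5 µM, limit read from the data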
CYP2C9 activ – human CYP2C9 activators, primary screen, biochemical, luminescence; Cytochrome P450 2C9 (Homo sapiens), P11712; recombinant CYP2C9, luciferin-H conversion; active compounds read high; factor 1 = untreated enzyme, 0 = blocked; activation factor at 5 µM; hit rate 1.4% among 96,000; AID 1024, 2008;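 active means activation factor of 2 or more for CYP2C9 at a 5 µM dose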;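 further: 0 = sulfaphenazole-blocked wells and 1 = vehicle-only wells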
CYP2C19 inhib – blockers of cytochrome P450 2C19 activity – biochemical, luminescence, ADME assay, primary screen. P33261. CYP2C19 Supersomes, luciferin-H EGE luminescence, 30 min. inhibition, % at 5 µM. hit rate 21% among 96,000;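 active means CYP2C19 inhibition above a set limit at 5 µM in the primary screen, cut at about 50% in these data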;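 further: plate controls were negative control wells for no effect and 2.5 mM tranylcypromine positive control for full effect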
An asterisk follows results filed as active; / = no result given.

SMILES | hDAT+cocaine | D1 allo mod | CYP2C19 activ | CYP2C9 inh | CYP2C9 activ | CYP2C19 inhib
c1cncc(-c2nnc(C3CCCCC3)o2)c1 | 0.979 | 2 | 0.9 | 8.4 | 0.9 | 12.7
CCOC(=O)CSc1cc(CS(=O)c2ccc(Cl)cc2)nc(-c2ccccc2)n1 (stereo unspecified) | 0.000995 | / | 0 | 85.2* | 0.1 | 100.2*
CCN(CC)c1cc(CS(=O)c2ccccc2)nc(-c2ccccc2)n1 (stereo unspecified) | 1.26 | / | / | / | / | /
O=C(CSc1ncn(-c2ccccc2)n1)Nc1ccc(Br)cn1 | 0.553 | 1.51 | 0.2 | 58.1* | 0.4 | 75.1*
CC12C(=O)N(c3nccs3)C(=O)C1C1C=CC2C1 (stereo unspecified) | -0.0607 | 0.0309 | 0.4 | 2.6 | 1 | 64.9*
CCOc1ccccc1C(=O)Nc1ccc(-c2nnc(-c3ccc(C)cc3)o2)cc1 | / | -1.16 | / | / | / | /
CC(=O)C1=C(C)OC(N)=C(C#N)C1c1cc2cc(C)c(C)cc2nc1Cl (stereo unspecified) | 0.533 | / | 0.1 | 25.0 | 0.8 | 86.6*
CCCC[C@@H]1C[C@H]1[C@@H](NC(=O)c1ccco1)c1ccc(C(=O)OC)cc1 | 1.58 | / | / | / | / | /
COc1cccc([C@@H]2Oc3ccc(Br)cc3C(=O)[C@H]2OC(=O)NC2CCCC2)c1 | -0.939 | / | / | / | / | /
CCCCN(CCCC)S(=O)(=O)c1ccc(SCC(=O)OCC)c([N+](=O)[O-])c1 | -0.229 | / | 0.7 | 66.9* | 0.3 | 32.0
Nc1nc2nc(SCC(=O)N3CCCc4ccccc43)[nH]c2c(=O)[nH]1 | -1.46 | 0.521 | 1.2 | -19.0 | 1.2 | -18.9
COc1cccc2cc(C(=O)N(C)C3CCN(C)CC3)c(=O)oc12 | -0.244 | 0.357 | 1 | -22.9 | 1.2 | 4.8
Cc1ccccc1NC(=O)N1CCCC(c2nc(-c3ccc(C(C)C)cc3)no2)C1 (stereo unspecified) | -1.73 | 1.08 | 0.8 | 69.6* | 0.3 | 19.2
CC(Cc1cccs1)NC(=O)Nc1ccc(Cl)cc1 (stereo unspecified) | -1.69 | / | 0.3 | 29.8 | 0.7 | 68.5*
CCOc1ccc(Br)cc1/C(C)=N\NC1=NCCN1 | -0.0274 | / | 0.8 | 10.8 | 0.9 | 19.9
Cn1c(SCC(=O)c2ccc(-c3ccccc3)cc2)nnc1-c1ccco1 | -0.388 | 1.17 | 0.3 | 56.2* | 0.4 | 67.6*
Cc1ccc(CNc2nc(N)c([N+](=O)[O-])c(Nc3ccc(F)cc3)n2)cc1 | -11.2* | / | 0.7 | 46.3 | 0.5 | 29.6
COc1ccc(CN(C(=O)c2nsc(Cl)c2Cl)C(C(=O)NC2CCCCC2)c2ccc(OC)cc2)cc1 (stereo unspecified) | -0.57 | / | 0.5 | 57.7* | 0.4 | 51.4*
Cc1nnc(SCC(=O)NC(C)c2ccccc2)[nH]c1=O (stereo unspecified) | 0.222 | -0.503 | 1 | 3.5 | 1 | -2.9
O=C(Nc1ccc(NC(=O)C2CCCCC2)cn1)c1ccco1 | 0.754 | -3.24* | 0.8 | 18.2 | 0.8 | 22.0
Cc1ccc2c(c1)-c1c(cnn1CC(=O)Nc1ccccc1N1CCN(C)CC1)CO2 | 0.444 | -1.79 | 1 | 26.0 | 0.7 | -1.5
CCN1CCN(S(=O)(=O)c2cc(OC)ccc2OC)CC1 | -0.769 | 0.127 | 0.9 | -17.6 | 1.2 | 12.6
O=S(c1ccc2ccccc2c1)c1cnns1 (stereo unspecified) | -0.409 | / | 0.3 | -3.4 | 1 | 74.7*
COCCNC(=O)C(C)Oc1ccc(Cl)cc1Cl (stereo unspecified) | 0.328 | 2.03 | 0.1 | 46.2 | 0.5 | 94.2*
CCCNC(=O)COc1ccc(S(=O)(=O)Nc2ccc(C)cc2)cc1 | 1.27 | / | 0.3 | 52.1* | 0.5 | 69.1*
SMILES | hDAT+cocaine | D1 allo mod | CYP2C19 activ | CYP2C9 inh | CYP2C9 activ | CYP2C19 inhib
Cc1cc(C(=O)Nc2ccccc2C#N)n(-c2ccccc2)n1 | -0.311 | 1.08 | 0.6 | 57.0* | 0.4 | 40.8
O=C(Nc1nccs1)c1ccc(COc2ccccc2Br)o1 | 0.0266 | -0.795 | 0.1 | 90.6* | 0.1 | 88.1*
COC(=O)c1cc(NC(=O)CN(c2ccc(OC)cc2)S(=O)(=O)c2ccc(F)cc2)ccc1Cl | -0.764 | / | / | / | / | /
COc1cccc(NC2=NC3(CCCCC3)N=C(N)N2)c1 | 0.185 | -2.73* | 1.1 | -15.4 | 1.2 | -10.0
CS(=O)(=O)N(CC(=O)Nc1c(F)cccc1F)c1cccc([N+](=O)[O-])c1 | -0.686 | / | 0.8 | 16.8 | 0.8 | 21.2
C=CCNS(=O)(=O)c1ccc(OC)c(C)c1 | -0.0292 | 0.125 | 0.7 | -171.4 | 2.7* | 30.1
